Screening data as filed in PubChem.
FEN1 inh: human FEN1 inhibition. 0.35% of 390,000 active. P39748. Potency, µM (top dose mostly 114 µM), for the others: at the highest dose activity change, negative = inhibition, usual class: inhibitors. AID 588795. Recombinant FEN1 flap cleavage, fluorescence, 15 min; further: on the % scale 0 is the no-effect control and ±100 the full control effect; nearly all actives have a fitted effect of over 65% in size
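In this screen, 50 nM flap DNA substrate was added to 10 nM FEN1 pretreated with compound for 15 min at room temperature; cleavage was followed with reads at 0 and 15 min, and Hill fitting gave concentration–response parameters.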
Pol iota inh: blocks human DNA polymerase iota activity. Q9UNA4. Pol iota fluorescent replication assay, 10 min. Potency, µM (titrated, usually from 115 µM), without a hit: at the highest dose activity, negative = inhibition, hits mostly inhibitors. 1% of 390,000 active
Target sequence (Q9UNA4 whole entry, looked up): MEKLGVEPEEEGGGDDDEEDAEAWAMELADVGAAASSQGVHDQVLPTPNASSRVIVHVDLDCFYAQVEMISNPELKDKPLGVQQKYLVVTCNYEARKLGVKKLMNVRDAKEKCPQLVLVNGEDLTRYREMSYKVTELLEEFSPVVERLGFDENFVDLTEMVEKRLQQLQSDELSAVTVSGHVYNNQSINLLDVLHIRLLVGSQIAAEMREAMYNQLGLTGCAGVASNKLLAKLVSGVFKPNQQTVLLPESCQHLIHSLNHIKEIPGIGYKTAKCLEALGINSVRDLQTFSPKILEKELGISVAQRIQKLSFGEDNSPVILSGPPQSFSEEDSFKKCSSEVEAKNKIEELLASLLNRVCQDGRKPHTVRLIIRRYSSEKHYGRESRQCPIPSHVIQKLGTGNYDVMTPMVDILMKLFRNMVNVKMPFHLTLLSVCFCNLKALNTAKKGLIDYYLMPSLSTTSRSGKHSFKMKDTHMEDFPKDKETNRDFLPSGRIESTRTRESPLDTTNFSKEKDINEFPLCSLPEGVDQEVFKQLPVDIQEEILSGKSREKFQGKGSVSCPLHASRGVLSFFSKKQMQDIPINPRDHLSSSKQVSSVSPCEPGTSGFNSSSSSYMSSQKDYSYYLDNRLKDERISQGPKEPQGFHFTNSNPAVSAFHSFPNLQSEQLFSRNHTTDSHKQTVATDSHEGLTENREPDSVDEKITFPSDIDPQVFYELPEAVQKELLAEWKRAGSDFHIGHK
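Pol iota at 10 nM preincubated 15 min with compounds at room temperature; reaction started with fluorescent substrate, 50 nM final. Fluorescence read kinetically at 0 and 10 min; buffer-only wells as negative control.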
WRN helicase inh: blocks human WRN helicase | Q14191 | WRN helicase unwinding, fluorescent forked duplex, kinetic | Potency, µM (doses to about 114 µM), for inactives: at the top dose activity change, negative = inhibition, actives largely listed as inhibitors | 0.46% of 360,000 active | AID 651768; further: on the % scale 0 is the no-effect control and ±100 the full control effect; nearly all actives have a fitted effect of over 55% in size
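WRN at 20 nM final was preincubated with compound for 15 min at room temperature; reaction started with 100 nM forked duplex oligonucleotide carrying fluorophore and quencher plus 2 mM ATP (final). Unwinding followed kinetically by red fluorescence (ex 525/em 598 nm).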
POLB inh: blocks human DNA polymerase beta activity. AID 485314. P06746. 1.3% of 340,000 active. Pol beta primer extension/strand displacement, fluorescence kinetic. Potency, µM (highest dose often 114 µM), without a hit: top-dose activity change, negative = inhibition, most hits filed as inhibitors; further: on the % scale 0 is the no-effect control and ±100 the full control effect
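Pol beta (10 nM) was preincubated with compound for 15 min at room temperature. The reaction was then started with 50 nM substrate and read immediately and after a further 10 min at room temperature.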
POLK inh: blocks human DNA polymerase kappa activity | purified Pol kappa, fluorescent DNA synthesis assay, 10 min | Potency, µM (titrated, usually from 107 µM), for inactives: at the highest dose activity, negative = inhibition, usual class: inhibitors | 0.53% of 400,000 active; further: on the % scale 0 is the no-effect control and ±100 the full control effect
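Inhibition of 10 nM Pol kappa is measured by a fluorescent read-out at 0 and 10 min following addition of 50 nM substrate (final), with a 15-min room-temperature compound preincubation.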
POLH inh: blocks human DNA polymerase eta activity; Q9Y253; recombinant Pol eta, fluorescent DNA replication assay; Potency, µM (doses to about 114 µM), for the others: at the highest dose activity change, negative = inhibition, hits mostly inhibitors; 1.2% of 390,000 active; AID 588591; further: on the % scale 0 is the no-effect control and ±100 the full control effect
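Pol eta (10 nM) was preincubated with compounds for 15 min at room temperature, after which fluorescent replication substrate (50 nM final) was added to start the reaction. Fluorescence was read kinetically at 0 and 10 min.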
Numbers without * were called inactive; ? = inconclusive; nt = not tested or not shown; ! = a repeat was not active; [ ] = remark or other dose. Sampled rows, rich in hits. Any-hit rate of the full collection: about 2.4%. The call rests on the fitted dose curve; in most records, active means well fitted curve in the direction sought with a large enough effect; inconclusive means small, poorly fitted or top-dose-only effect, or another doubt; inactive means no such curve, though single readings can be large; an effect the other way counts as inactive or inconclusive. Potency means the concentration at half of the fitted maximal effect.

SMILES	FEN1 inh	Pol iota inh	WRN helicase inh	POLB inh	POLK inh	POLH inh
O=C(O)Cc1ccccc1C(=O)O	4.9%	8.2%	5.5%	0.4%	-5.7%	-18.6%
O=C(Nc1nc2nc(-c3ccccc3)cc(=O)n2[nH]1)c1ccc(Cl)cc1	-11.9%	-16.4%	nt	22.4µM*	-17.7%	-8.7%
COc1cc(NS(=O)(=O)c2ccc(NC(=S)NC(=O)c3ccco3)cc2)ncn1	-1.2%	35.7%	-3.1%	-12.1%	-8.2%	-7.0%
CCOC(=O)c1ccc(CC(=O)c2ccc(O)cc2O)o1	-1.0%	0.4%	-4.6%	28.6%	-15.6%	-7.5%
FC(F)c1nc2ccccc2[nH]1	-4.9%	24.2%	8.6%	50.1µM*	-4.6%	0.3%
CC(=O)C1=C(c2ccccc2)N(C(C)=O)n2c(nnc2C2CCCCC2)S1	-3.4%	-1.2%	nt	0.0%	0.5%[60.1 µM]	?
COc1ccc(C)cc1N/C(N)=N/c1nc(C)cc(C)n1	-4.7%	8.9%	0.3%	13.3%	-5.7%	-5.2%
O=C(NNC(=O)c1ccc(-c2ccccc2)cc1)c1ccccc1	6.4%	79.4µM*	-6.5%[11.6 µM]	-5.5%[57.1 µM]	-35.6%	?
Cc1ccc(C(=O)COc2ccc3ccc(=O)oc3c2)cc1	-9.6%	11.7%	-9.8%	-3.2%	-9.5%	-5.5%
COc1ccc2[nH]c3c4c(ccc3c2c1)C(=O)C=CC4=O	-7.3%	31.6µM*	-13.6%	-5.4%	-23.8%	?
COc1ccc(-c2cc(C(F)(F)F)n3nc(C(=O)NCC45CC6CC(CC(C6)C4)C5)cc3n2)cc1	-23.8%	89.1µM*	nt	?	-20.4%	-5.3%
O=C(N/N=C/c1ccc(OCc2ccccc2)cc1)c1ccncc1	-4.1%	-22.3%	1.3%	9.0%	1.5%	-6.7%
CCOC(=O)C1CCN(c2ncnc3c2cnn3C)CC1	19.4%	-7.1%	7.0%	79.4µM*	-5.2%	-7.1%
COc1cccc(Nc2ncc3ncc(=O)n(C[C@H]4CCCO4)c3n2)c1	nt	nt	nt	nt	-1.3%[60.1 µM]	nt
O=C(O)C1Cc2ccccc2CN1C(=O)COc1ccc(Cl)cc1 (centres undefined)	-0.6%	-16.8%	-6.0%[11.6 µM]	-27.2%	-20.3%	31.6µM*
CCOC(=O)/C(N=Nc1sc(C(=O)OCC)c(C)c1C(=O)OCC)=C(\C)O	nt	nt	nt	0.7%	nt	nt
Nc1ccc(S(=O)(=O)Nc2nc3ccccc3o2)cc1	-9.0%	?	-7.6%[11.6 µM]	79.4µM*	?	44.7µM*
O=C(CSc1ncc(-c2ccccc2)[nH]1)Nc1ccccc1	5.9%	7.1%	-6.3%	-15.2%	-19.1%	-17.8%
Cc1ccc(/C=N/Nc2nncn2N)cc1	0.8%	0.891µM*	0.1%[11.6 µM]	8.8%	-2.2%	-6.1%
O=C(COC(=O)c1cc(S(=O)(=O)N2CCc3ccccc3C2)ccc1Cl)NCc1ccco1	-17.6%	?	?	39.8µM*	?	20µM*
CSc1nsc(/C=C/Nc2ccc(O)cc2C)c1C#N	?	25.1µM*	?	0.2%	-27.9%	-16.6%
C/C=C1/NN(CCCN2CCN(c3cccc(Cl)c3)CC2)C(=O)N1CCOc1ccccc1	nt	nt	nt	nt	-14.8%[60.1 µM]	nt
